# Sampled rows, rich in hits. Any-hit rate of the full collection: about 12%.
# BAZ2B inh – inhibitors of human BAZ2B bromodomain. 360,000 compounds, 4.4% hits. AlphaScreen BAZ2B-H3K14Ac peptide displacement. Q9UIF8. Potency, µM (top dose mostly 114 µM), inactives show at the highest dose activity change, negative = inhibition, most hits filed as inhibitors; further: on the % scale 0 is the no-effect control and ±100 the full control effect; nearly all actives have a fitted effect of over 60% in size
# Target sequence (Q9UIF8 whole entry, looked up): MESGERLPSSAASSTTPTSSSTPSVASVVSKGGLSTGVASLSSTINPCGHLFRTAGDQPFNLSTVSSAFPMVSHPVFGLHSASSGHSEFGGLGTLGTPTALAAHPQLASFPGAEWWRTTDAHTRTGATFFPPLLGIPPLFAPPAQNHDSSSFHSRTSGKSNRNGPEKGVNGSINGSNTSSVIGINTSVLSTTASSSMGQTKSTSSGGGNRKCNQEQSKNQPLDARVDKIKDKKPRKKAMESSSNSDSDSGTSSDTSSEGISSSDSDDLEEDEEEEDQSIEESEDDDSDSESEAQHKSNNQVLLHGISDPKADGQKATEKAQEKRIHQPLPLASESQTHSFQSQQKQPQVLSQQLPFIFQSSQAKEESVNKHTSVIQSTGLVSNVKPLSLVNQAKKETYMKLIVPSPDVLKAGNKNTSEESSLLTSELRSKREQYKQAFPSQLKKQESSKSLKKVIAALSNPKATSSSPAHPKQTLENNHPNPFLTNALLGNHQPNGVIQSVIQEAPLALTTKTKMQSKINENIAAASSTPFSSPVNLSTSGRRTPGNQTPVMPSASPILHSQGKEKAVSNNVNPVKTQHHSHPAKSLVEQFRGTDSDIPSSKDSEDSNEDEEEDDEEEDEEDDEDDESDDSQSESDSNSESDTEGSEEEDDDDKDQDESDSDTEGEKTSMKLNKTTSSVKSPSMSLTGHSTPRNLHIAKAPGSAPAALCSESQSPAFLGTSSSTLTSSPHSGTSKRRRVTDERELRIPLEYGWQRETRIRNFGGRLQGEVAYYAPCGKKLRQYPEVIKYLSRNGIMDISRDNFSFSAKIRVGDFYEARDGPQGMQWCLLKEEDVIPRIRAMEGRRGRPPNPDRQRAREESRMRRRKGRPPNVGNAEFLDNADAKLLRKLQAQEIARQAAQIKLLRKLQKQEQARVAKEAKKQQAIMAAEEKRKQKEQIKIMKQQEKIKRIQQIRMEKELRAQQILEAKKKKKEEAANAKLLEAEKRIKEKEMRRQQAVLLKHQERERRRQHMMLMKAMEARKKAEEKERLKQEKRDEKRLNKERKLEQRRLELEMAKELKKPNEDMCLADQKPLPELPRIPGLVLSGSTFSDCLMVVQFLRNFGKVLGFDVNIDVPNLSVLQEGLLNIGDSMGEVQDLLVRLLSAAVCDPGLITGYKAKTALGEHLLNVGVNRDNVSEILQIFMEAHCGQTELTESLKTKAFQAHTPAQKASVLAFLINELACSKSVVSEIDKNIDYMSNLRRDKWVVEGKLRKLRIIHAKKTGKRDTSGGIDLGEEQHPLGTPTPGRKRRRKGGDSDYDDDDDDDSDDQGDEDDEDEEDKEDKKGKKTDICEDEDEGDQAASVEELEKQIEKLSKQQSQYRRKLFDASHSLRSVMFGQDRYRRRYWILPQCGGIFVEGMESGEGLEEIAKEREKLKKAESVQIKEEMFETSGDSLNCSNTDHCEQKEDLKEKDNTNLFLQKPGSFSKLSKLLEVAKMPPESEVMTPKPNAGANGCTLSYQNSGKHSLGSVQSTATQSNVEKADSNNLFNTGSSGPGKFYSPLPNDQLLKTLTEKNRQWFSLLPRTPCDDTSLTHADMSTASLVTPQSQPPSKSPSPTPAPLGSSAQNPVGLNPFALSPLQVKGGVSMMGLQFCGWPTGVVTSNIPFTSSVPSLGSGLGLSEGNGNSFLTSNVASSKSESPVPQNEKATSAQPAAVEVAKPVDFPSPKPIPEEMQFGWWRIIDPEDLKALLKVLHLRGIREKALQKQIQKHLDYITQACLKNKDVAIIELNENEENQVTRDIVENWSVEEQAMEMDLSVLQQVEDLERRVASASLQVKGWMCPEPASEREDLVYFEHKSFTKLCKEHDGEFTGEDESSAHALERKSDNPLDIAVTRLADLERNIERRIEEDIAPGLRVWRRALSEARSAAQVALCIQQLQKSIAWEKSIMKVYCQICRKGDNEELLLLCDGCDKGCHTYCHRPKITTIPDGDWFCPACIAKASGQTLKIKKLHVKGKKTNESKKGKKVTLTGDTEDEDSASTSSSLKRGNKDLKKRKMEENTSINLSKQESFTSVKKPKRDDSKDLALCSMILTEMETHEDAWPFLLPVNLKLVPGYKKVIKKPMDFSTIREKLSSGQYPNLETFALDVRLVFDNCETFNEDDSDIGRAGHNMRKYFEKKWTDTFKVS
#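 AlphaScreen luminescence quantifies BAZ2B engagement of H3K14Ac peptide; the protein and biotinylated peptide are both at 50 nM final, buffer PBS pH 7.4 with 0.01% Tween-20, all steps at room temperature.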
# HP1b binding inh – blocks HP1-beta chromodomain binding to methylated histone tails. 390,000 compounds, 0.56% hits. AlphaScreen HP1-beta / biotin-H3K9me3 peptide binding. P83916. Potency, µM (highest dose often 114 µM), for the others: at the highest dose activity change, negative = inhibition, usual class: inhibitors; further: nearly all actives have a fitted effect of over 70% in size
#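 Compound inhibition of the preformed complex between 50 nM HP1-beta and 50 nM biotinylated H3K9me3 peptide was read by AlphaScreen. Buffer was PBS pH 7.4 with 0.01% Tween-20. Incubations ran 30 min at room temperature, with 10 ug/mL donor/acceptor beads.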
# L3MBTL1 block – blocks human L3MBTL1. AlphaScreen L3MBTL1–H3K9me1 peptide binding. 230,000 compounds, 0.66% hits. AID 485360. Q9Y468. Potency, µM (top dose mostly 57.1 µM), without a hit: top-dose activity, negative = inhibition, hits mostly inhibitors; further: on the % scale 0 is the no-effect control and ±100 the full control effect; nearly all actives have a fitted effect of over 60% in size
#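 L3MBTL1 50 nM + b-AHA-H3(1-15)K9me1 75 nM, 30 min RT; compound added, 30 min RT; streptavidin donor/Ni-chelate acceptor beads 10 ug/mL each final, 30 min RT dark; AlphaScreen read.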
# Sfp inh – Sfp phosphopantetheinyl transferase inhibition; Biochemical Sfp PPTase activity, qHTS; Potency, µM, for the others: largest response in the series, negative = inhibition, usual class: inhibitors; 310,000 compounds, 3.5% hits; Q9F4F7;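 further: the enzyme is Sfp with the accession as filed and its product quenches rhodamine fluorescence; 0% = enzyme reaction without inhibitor and -100% = no enzyme wells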
#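 Sfp 15 nM + cpd, 15 min RT; start w/ rhodamine-CoA 5 uM, BHQ-2-YbbR 12.5 uM (final); 50 mM Hepes pH 7.6, 10 mM MgCl2, 0.01% NP-40, 0.01% BSA; read 525/598 nm at 0 and 30 min.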
# G9a block – blocks human histone lysine methyltransferase G9a; G9a H3K9 monomethylation, AlphaScreen, 2 h; Q96KQ7; Potency, µM (top dose mostly 102 µM), without a hit: at the highest dose activity, negative = inhibition, hits mostly inhibitors; 350,000 compounds, 8.8% hits; AID 504332; further: on the % scale 0 is the no-effect control and ±100 the full control effect; nearly all actives have a fitted effect of over 75% in size
#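 G9a (20 nM) was preincubated 15 min with compound, then reacted 2 h at room temperature with 500 nM biotin-H3K9 peptide and 20 µM SAM. Monomethyl-H3K9 detected by AlphaScreen using anti-H3K9me1 antibody.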
# JMJD2A Tudor inh – blocks the human JMJD2A Tudor domain; 390,000 compounds, 4.4% hits; AlphaScreen JMJD2A-Tudor / H3K4me3 peptide binding; Potency, µM (top dose mostly 114 µM), inactives show top-dose activity change, negative = inhibition, usual class: inhibitors; further: on the % scale 0 is the no-effect control and ±100 the full control effect; nearly all actives have a fitted effect of over 50% in size
# Numbers without * were called inactive; u = inconclusive; x = no result given; ! = a repeat was not active; [ ] = another dose, or the depositor's remark. The call rests on the fitted dose curve; in most records, active means well fitted curve in the direction sought with a large enough effect; inconclusive means small, poorly fitted or top-dose-only effect, or another doubt; inactive means no such curve, though single readings can be large; an effect the other way counts as inactive or inconclusive. Potency means the concentration at half of the fitted maximal effect.
SMILES,BAZ2B inh,HP1b binding inh,L3MBTL1 block,Sfp inh,G9a block,JMJD2A Tudor inh
Cn1c(COc2ccccc2)nnc1SCCSc1nnc(COc2ccccc2)n1C,-2.5%,22.9%,x,17.9%,16.3%[12.7 µM],-6.1%
COc1ccc(C(=O)NC(=S)N2CCN(c3ccccc3OC)CC2)cc1OC,u,32.2%,x,u,x,-8.0%
CNc1ccc(/C=C/C(=O)c2cccc3ccccc23)cc1[N+](=O)[O-],7.08µM*,15.8µM*,u,-0.1%,10µM*,8.91µM*
S=c1[nH]nc(C2COc3ccccc3O2)o1 (configuration not stated),8.3%,17.5%,7.5%,-4.3%,31.6µM*,-21.9%
Cc1ccc(-c2nc(Cn3c(SCc4ccc(F)cc4)nc4cccnc43)c(C)o2)cc1,-13.5%,14.4%,x,x,u,-32.0%
O=C(c1ccco1)N1CCN(C(c2ccc(Cl)cc2)c2nnnn2CC2CCCO2)CC1 (configuration not stated),u,0.1%,x,56.2µM*,-47.2%[12.7 µM],79.4µM*
Cc1ccccc1CC(=O)N1CCN(C(=O)C2CCCO2)CC1 (configuration not stated),-7.2%,26.4%,x,4.3%,53.0%,-3.4%
CCOc1ccc(-c2csc(NNC3=NCCCCC3)n2)cc1,50.1µM*,u,-16.3%,10µM*,7.94µM*,-7.5%[11.4 µM]
O=C(CN1C(=O)NC2(CCCCC2)C1=O)Nc1cc(C(F)(F)F)ccc1N1CCCCC1,-5.1%,24.1%,2.0%,x,-5.0%[0.501 µM],-9.0%
CCC1(C)Cc2c(sc(NC(=S)NC(=O)c3ccccc3)c2C#N)CO1 (configuration not stated),-30.9%,-14.0%,4.2%,-26.4%,44.7µM*,-27.3%
Cc1cc(C)cc(-n2c(SCC(=O)Nc3ccccc3)nc3c(oc4ccccc43)c2=O)c1,-12.1%,37.7%,x,x,0.5%[59 µM],-8.0%
CCOc1ccc(-c2nnc(NC(=O)Cc3cc(OC)c(OC)c(OC)c3)o2)cc1,22.4µM*,36.3%,x,-5.6%,-9.2%[2.33 µM],28.2µM*
COc1cccc(/C=C/C(=C2/C(=O)N(c3ccccc3)N=C2C)c2ccc(Br)cc2)c1OC,1.26µM*,-20.5%,-2.5%,9.4%,u,-31.4%
Cc1ccccc1/C=N/Nc1ccnc2cc(Cl)ccc12,-5.7%,4.8%,7.8%,-11.9%,12.7%[59 µM],u
CCOC(=O)/C(C)=C1\NC(C)(C)Cc2ccccc21,17.8µM*,25.1µM*,-3.1%,u,2.51µM*,22.4µM*
CCCCCN(C(=O)CCC(=O)OCC(=O)c1ccc(CCC)cc1)c1c(N)n(CCCC)c(=O)[nH]c1=O,-3.9%,22.3%,-1.9%,x,2.6%[59 µM],-6.2%
Cc1cc(NC(=O)CN2CCCCC2)no1,56.2µM*,u,25.5%,-10.3%,u,u
CC(C)c1cnc2c(c1SCC(=O)c1ccc(Cl)cc1)c(=O)n(C)c(=O)n2C,-4.4%,14.3%[57 µM],x,x,-9.4%[59 µM],-27.3%
Cc1ccc(CSc2ccc3nnc(CCNS(=O)(=O)c4ccc(C)cc4)n3n2)cc1,u,-10.9%,x,x,-27.8%[59 µM],-25.6%
CCN1CCN(c2ccc(S(=O)(=O)N3CCCCC3)cc2NC(=O)c2ccc(C)o2)CC1,-7.4%,-6.2%,-3.1%,x,39.8µM*,-23.4%
COc1ccc(-c2oc3ncn4nc(-c5ccccc5C)nc4c3c2-c2ccc(OC)cc2)cc1,1.0%,27.9%,x,x,-5.7%[59 µM],-7.8%
COCCn1nnnc1C(c1ccccn1)N1CCN(c2cccc(C)c2C)CC1 (configuration not stated),-21.4%,27.2%,0.9%,3.8%,u,-24.4%
CN(C)CCN(C(=O)c1ccc2ccccc2c1)c1nc2c(F)cc(F)cc2s1,-23.4%[57.1 µM],-15.7%[57 µM],x,-2.8%,50.1µM*,u
COc1ccc2c(CNC3CCCC3)c(C(=O)O)n(Cc3ccccc3C)c2c1,-15.4%,17.6%,x,x,-7.5%[59 µM],-15.8%
COc1ccc(OC)c(NS(=O)(=O)c2ccc3[nH]c4c(c3c2)CCCCC4)c1,u,-20.8%,x,x,-35.6%[59 µM],u
SMILES,BAZ2B inh,HP1b binding inh,L3MBTL1 block,Sfp inh,G9a block,JMJD2A Tudor inh
COc1ccc(NC(=O)C(Cc2ccccc2)n2cccc2)c(OC)c1 (configuration not stated),35.5µM*!,-4.4%[57 µM],x,-4.3%,u,-26.3%
COc1ccc(N2CC(NC(=O)C(c3ccccc3)c3ccccc3)CC2=O)cc1OC (configuration not stated),-4.8%,41.2%,x,x,u,1.0%
COc1cc(C2NC(C(=O)O)Cc3c2[nH]c2ccccc32)cc(OC)c1OC (configuration not stated),79.4µM*,-1.7%,x,70.8µM*!,u,56.2µM*
Cc1ccc(Cl)cc1N1CCN(C(=O)c2sc3nc4n(c(=O)c3c2C)CCC4)CC1,1.5%,6.7%,x,x,-18.4%[59 µM],-15.5%
O=C(c1cccc(-n2cccc2)c1)N1CCN(S(=O)(=O)c2c(F)cccc2F)CC1,2.3%,u,x,11.9%,67.1%,35.5µM*
CCOC(=O)N=Nc1c(O)n(CC)c2ccccc12,-11.3%,24.7%,0.6%,8.2%,u,-17.5%
C/C(=N\Nc1ncc(Cl)cc1Cl)c1ccc(OC(F)F)cc1,5.2%,41.3%,1.0%,56.2µM*,28.8%,-13.9%
CCOc1ncccc1C(=O)OCC(=O)c1ccc[nH]1,-1.6%,49.0%,-6.9%,11.4%,14.0%,-7.6%[57.1 µM]
Cn1ncc2c(NCc3ccc(Cl)cc3)ncnc21,0.6%,35.1%,x,x,-2.7%[59 µM],-14.4%
COCC(=O)N1c2nc(C(C)C)nn2C2(CCCCC2)[C@@H]2CCCC[C@@H]21,4.3%,29.1%,x,x,3.5%[59 µM],-11.6%
CCCCc1ccc(-c2nc(N)n[nH]2)cc1,-2.8%,24.4%,2.4%,11.0%,0.3%,-12.9%
CC(C)CCn1c(SCc2ccc(F)cc2Cl)nc2ccsc2c1=O,4.1%,87.8%,x,x,-3.8%[59 µM],27.0%
O=C(OC(c1ccccc1)c1nccc2ccccc12)c1cc([N+](=O)[O-])cc([N+](=O)[O-])c1 (configuration not stated),u,u,-28.0%,2.5%,10µM*,u
C(#Cc1ccccc1)C[N+]1(CC#Cc2ccccc2)CCCCC1,-38.3%,4.7%,-17.5%,13.3%,-32.6%,44.7µM*
NNc1nc2ccccc2nc1C(F)(F)F,-14.8%,-7.6%,x,-23.7%,8.91µM*,7.5%[11.4 µM]
Cc1nn(CCO)c2ncc(C(=O)c3cc(F)ccc3O)cc12,3.9%,13.5%,x,4.1%,50.1µM*,10.9%
O=C(C1=C(O)C(=O)N(c2nccs2)C1c1ccccc1)c1cc2ccccc2o1 (configuration not stated),39.8µM*,-14.1%,-19.2%,5.01µM*,3.55µM*,-31.7%
O=C(O)c1ccc2c(c1)C(=O)/C(=C/c1ccccc1)C2=O,50.1µM*,44.7µM*,3.16µM*,-0.9%,12.6µM*,u
COc1ccc(Cn2ccc3nc(C)c(C(=O)N4CCN(c5ccc(OC)cc5)CC4)cc3c2=O)cc1,u,45.9%,x,x,u,u
COc1cc(CN2CCCC(C)C2)ccc1OCc1ccccc1 (configuration not stated),10.6%,11.9%,2.1%,-2.3%,x,-14.3%
C=CCCC(=O)Nc1nc(C)c(-c2csc(Nc3ccccc3OC)n2)s1,u,-9.2%,-6.2%,5.7%,25.1µM*,u
Cn1c(-c2ccccc2)cnc1NCc1cc(Cl)ccc1O,56.2µM*,u,-6.3%,-18.3%,x,35.5µM*
CSc1cccc(NC(=O)C2CCN(S(=O)(=O)c3ccc4c(c3)CCCN4C(=O)C3CCC3)CC2)c1,0.7%,13.1%[57 µM],x,x,10.8%[59 µM],-7.7%
